VP16 counter: VP16 counterscreen qHTS for inhibitors of ROR gamma transcriptional activity | AID 2546, 2010 | Potency, µM (top dose mostly 53.6 µM), hits mostly inhibitors | hit rate 3.5% among 310,000 | Drosophila S2 Gal4-VP16 UAS-luciferase, luminescence, 20 h;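 further: Gal4-VP16 expression switched on by copper sulfate through the metallothionein promoter; nearly all actives have a fitted effect of over 50% in size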
DT40 TDP1 no CPT: qHTS for Inhibitors of human tyrosyl-DNA phosphodiesterase 1 (TDP1): qHTS in cells in absence of CPT; Potency, µM (series often up to 46.2 µM), hits mostly inhibitors; DT40 Tdp1-/- hTDP1 cells, no CPT, ATP luminescence, 48 h; hit rate 15% among 420,000; further: nearly all actives have a fitted effect of over 55% in size
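Compound effects on proliferation are scored in DT40 Tdp1-/-;hTDP1 cells in the absence of CPT. ATP levels (CellTiter-Glo luminescence) are recorded after a ≥48 hr, 37 °C incubation.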
RORg inh: qHTS for inhibitors of ROR gamma transcriptional activity | Nuclear receptor ROR-gamma (Mus musculus), P51450 | Drosophila S2 Gal4-RORgamma UAS-luciferase reporter, 20 h | Potency, µM (series often up to 53.6 µM), actives largely listed as inhibitors | hit rate 5.4% among 310,000 | AID 2551, 2010; further: nearly all actives have a fitted effect of over 60% in size
Target sequence (P51450 whole entry, looked up, the tested form may be a part): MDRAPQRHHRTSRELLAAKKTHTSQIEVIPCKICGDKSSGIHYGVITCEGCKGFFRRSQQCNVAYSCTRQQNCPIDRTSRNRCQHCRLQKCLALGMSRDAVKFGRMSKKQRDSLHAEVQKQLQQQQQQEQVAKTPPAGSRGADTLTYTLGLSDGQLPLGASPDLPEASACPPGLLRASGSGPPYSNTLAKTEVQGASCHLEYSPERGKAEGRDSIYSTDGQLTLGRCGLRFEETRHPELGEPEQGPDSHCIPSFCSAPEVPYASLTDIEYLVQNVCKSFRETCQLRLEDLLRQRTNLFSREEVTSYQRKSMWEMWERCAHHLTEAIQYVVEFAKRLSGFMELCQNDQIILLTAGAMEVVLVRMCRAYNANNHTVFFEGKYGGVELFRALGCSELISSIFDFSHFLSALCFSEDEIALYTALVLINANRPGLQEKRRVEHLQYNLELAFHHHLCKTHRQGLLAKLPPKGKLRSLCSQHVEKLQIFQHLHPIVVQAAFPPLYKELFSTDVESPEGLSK
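Schneider cells (Drosophila), stable Gal4 DBD–ROR gamma + UAS-luc; 1 hr cmpd preincubation; Cu2+ induction 700 uM final; 20 hr ambient; luminescence.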
DT40 TDP1 CPT: qHTS for Inhibitors of human tyrosyl-DNA phosphodiesterase 1 (TDP1): qHTS in cells in presence of CPT; AID 686979, 2013; Potency, µM (top dose mostly 46.2 µM), usual class: inhibitors; chicken DT40 Tdp1-/-;hTDP1 cells + 20 nM CPT, ATP luminescence, 48 h; hit rate 12% among 420,000; further: nearly all actives have a fitted effect of over 55% in size
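Chicken DT40 Tdp1-/- cells complemented with human TDP1, 400 cells/well, exposed to compounds plus 20 nM camptothecin for at least 48 h at 37 C; viability read as ATP content by CellTiter-Glo luminescence.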
LDHA block: qHTS assay for inhibitors of human lactate dehydrogenase; L-lactate dehydrogenase A chain (Homo sapiens), P00338; purified LDHA, NADH/diaphorase-resazurin fluorescence; stronger effect = lower value; activity change, % (values are at about 110 or 230 µM); hit rate 0.15% among 480,000; in the data active means activity change below about -30%; inconclusive means mostly about -25% to -30%
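Human LDH5 (2 nM) was incubated with 0.06 mM NADH and 0.2 mM pyruvate for 5 min at room temperature in Tris pH 7.4. Remaining NADH was coupled through diaphorase/resazurin, and resorufin fluorescence was read at 0 and 20 min.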
IL1B secr inh: qHTS for Inhibitors of Inflammasome Signaling: IL-1-beta AlphaLISA Primary Screen. hit rate 4.7% among 360,000. activity change, % at 57.5 µM. THP-1 LPS/ATP IL-1B secretion, AlphaLISA, 16 h; stronger effect = lower value. AID 743279, 2014; in the data active means activity change below about -50%; inconclusive means mostly about -30% to -49%
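Secreted IL-1B measured by AlphaLISA bead assay after 16 h compound exposure of THP-1 cells; compounds (final up to 57.5 uM) added 1 h before LPS (250 ng/mL) and ATP (1.25 mM) stimulation; lower signal means less secretion.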
Numbers stand for hits; – = inactive; ? = inconclusive; · = no result given; [ ] = another dose, or the depositor's remark. Only some compounds are listed: those with a hit (about 18% of all), similar ones and a draw of the others. Unless noted, the call rests on the fitted dose curve; in most records, active means well fitted curve in the direction sought with a large enough effect; inconclusive means small, poorly fitted or top-dose-only effect, or another doubt; inactive means no such curve, though single readings can be large; an effect the other way counts as inactive or inconclusive.

SMILES	VP16 counter	DT40 TDP1 no CPT	RORg inh	DT40 TDP1 CPT	LDHA block	IL1B secr inh
COc1cc2c(cc1OC)C(c1ccccc1[N+](=O)[O-])=NCC2	·	2.9µM	·	5.8µM	–	–
CCCN(CCC)CCNC(=O)CCC(=O)Nc1ccc2nc(N3CCN(C)CC3)cc(C)c2c1	–[10 µM]	–	–	–	–	–
CCc1ccc(S(=O)(=O)c2nnn3c2nc(NCc2ccccc2)c2cc(Cl)ccc23)cc1	·	?	·	?	–	·
Oc1ccccc1/C=N/Nc1ncc(Br)cn1	?	7.3µM	–[10 µM]	9.2µM	–	–
Cc1ccc(S(=O)(=O)N2CCCc3cc(NC(=O)c4ccc(F)c(F)c4)ccc32)cc1	·	?	·	?	–	·
O=C(NC(=O)c1ccccc1O)c1ccc2c(c1)CCO2	?	21µM	5µM	–	–	–
Fc1ccc(-c2csc3ncnc(N4CCN(Cc5ccccc5)CC4)c23)cc1	–	15µM	–	21µM	–	–
COC(=O)C1CCC(=O)N1C(c1ccc(OC)cc1)c1cc(OC)c(OC)c(OC)c1 (stereo not given)	·	1.3µM	·	1.5µM	–	–
CCc1ccc(NC(=S)NCCCO)cc1	·	·	·	·	–	·
Cc1ccc(CN2CCCN(C(=O)c3nn(C)c(=O)c4ccccc34)CC2)cc1	·	·	·	·	–	·
CCOc1ccc2nc(N(Cc3cccnc3)C(=O)C3=COCCO3)sc2c1	·	·	·	·	–	·
CC1=CN2C(=N)/C(=C\c3cn(CCCOc4ccccc4)c4ccccc34)C(=O)N=C2S1	5µM	?	7.1µM	15µM	–	–
O=C(N/N=C/c1c(Cl)[nH]c2ccccc12)c1ccc2c(c1)OCCO2	–	?	–	?	–	-56.9
CCc1ccccc1N(C)C(=O)c1cn(CC(C)C)c(=O)c2cc(OC)c(OC)cc12	·	10.3µM	·	10.3µM	–	·
C(=C\c1ccccc1)/CN1CCN(C(c2cccc3ccccc23)c2nnnn2Cc2ccccc2)CC1 (stereo not given)	·	16µM	·	16µM	–	?
Cc1ccc2c(=O)c(-c3nc(-c4ccc(Cl)cc4)no3)cn(CC(=O)NCc3ccco3)c2n1	·	·	·	·	–	·
N#CC1=C(N)Oc2n[nH]c(-c3ccccc3)c2C12C(=O)N(Cc1ccc(F)cc1)c1ccccc12 (stereo not given)	·	·	·	·	–	·
CCOC(=O)c1ccc(N2C(=O)c3n[nH]c(C)c3C2c2ccccc2)cc1 (stereo not given)	–	–	–[10 µM]	–	–	–
CCCCCC(=O)NC(=S)NC1C2CC3CC(C2)CC1C3 (stereo not given)	7.9µM	?	2.2µM	?	–	–
CCN(CC)c1ccc(C(=O)NCc2ccc3c(c2)CCN3C(=O)c2cccc(C)c2)cc1	·	?	·	?	–	·
O=C(C1CCN(S(=O)(=O)c2cccs2)CC1)N1CCN(c2ccccc2O)CC1	·	?	·	15µM	–	–
CCCc1c(-c2cccc(Cl)c2)ncn1Cc1ccccc1OC	·	9.2µM	·	5.8µM	–	?
O=C1[C@H]2[C@@H](c3ccc(Cl)cc3)N3C(=O)N(c4cccc(Cl)c4)C(=O)[C@@]3(Cc3ccccc3)[C@H]2C(=O)N1C1CCCCC1	·	11.6µM	·	10.3µM	–	–
CN(Cc1ccccc1)C(=O)c1nc(-c2ccc(Cl)cc2)n2c1CCCCC2	·	?	·	?	–	·
Cc1ccc2c(CN(C)CCOc3cccc(Cl)c3)cc(=O)oc2c1	·	·	·	·	–	·
SMILES	VP16 counter	DT40 TDP1 no CPT	RORg inh	DT40 TDP1 CPT	LDHA block	IL1B secr inh
Cc1ccccc1CN1CCCN(c2cccc(C(=O)NCc3ccc4c(c3)OCO4)c2)C1=O	·	·	·	·	–	·
COc1ccc2cc(C(=O)N3CCN(S(=O)(=O)c4cc(C)ccc4C)CC3)c(C)nc2c1	·	·	·	·	–	·
CCc1ccc(/C=C2\SC(=S)N(CCCC(=O)Nc3ccccc3C(=O)O)C2=O)cc1	20µM	–	5µM	–	–	–
Nc1c(N(Cc2ccco2)C(=O)Cc2c(F)cccc2Cl)c(=O)[nH]c(=O)n1Cc1ccccc1	·	·	·	·	–	·
COC(=O)c1ccc(COC(=O)c2cc(F)c(F)cc2Cl)cc1	·	·	·	·	–	·
Cc1c(C(=O)N2CCCCCC2)c(S(=O)(=O)Nc2ccc(OC(F)(F)F)cc2)c(C)n1C	·	16µM	·	23µM	–	·
O=C(Nc1cc(C(F)(F)F)ccc1Cl)c1ccncc1	–	–	–	–	–	–
CCc1c(C(=O)Nc2ccccc2C#N)csc1C	·	·	·	·	–	·
CC(C)CC(=O)NCCCCNC(=O)CC(C)C	·	·	·	·	–	·
CC(Nc1nc(-c2ccc(Cl)cc2)cs1)c1nc2cc(Cl)c(N3CCCCC3)cc2n1CCOCCO (stereo not given)	·	15µM	·	16µM	–	–
O=C(CCSc1ccccc1)Nc1nnc(-c2ccccc2)o1	11.2µM	–	10µM	–	–	–
CN1C(=O)/C(=C2\SC(=S)N(CCCCCC(=O)O)C2=O)c2ccccc21	–	–	–	?	–	–
CC(=O)Nc1ccc(CN(C)c2c(C)nc3ccc(C(=O)N(C)Cc4ccco4)cn23)cc1	·	?	·	16.4µM	–	–
COc1ccccc1/C=N/NC(=O)c1ccccc1NS(=O)(=O)c1ccc(C)cc1	?	–	13µM	–	–	–
COc1cccc(-c2cc(NC=O)c3ncc(-c4cccc(C(=O)NCCN(C)C)c4)n3c2)c1	·	?	·	?	–	–
CCOc1ccc(-n2c(C)nc3cc(C(=O)NCc4ccc(F)cc4)ccc32)cc1	·	·	·	·	–	·
CC(C)C[C@H]1CNC(=S)N1C[C@H]1CCCN1C[C@H](Cc1ccc(O)cc1)N1C[C@H](Cc2ccc(O)cc2)N(CCc2ccccc2)C1=S	·	?	·	?	–	?
CC(C)(C)CC(=O)NC(=S)NCc1ccccc1	8.91µM	–	1.12µM	?	–	–
CCC(C)(C)C1CCC2(CC1)NC(=O)N(CC(=O)N(C)CCOc1ccc(Cl)cc1)C2=O (stereo not given)	·	23µM	·	?	–	–
CCN1CCN(c2cc(C)c3cc(NC(=S)NCCN(C)C)ccc3n2)CC1	–	20.6µM	–	?	–	-51.8
Cc1cc(O)c(C(C)C)cc1N=Cc1ccccc1O	?	4.6µM	–	3.7µM	–	–
O=C1CC(c2cc(Br)ccc2F)c2cc3c(cc2N1)OCO3 (stereo not given)	·	·	·	·	–	·
Cc1ccc(C(=O)Nc2c(C(=O)NCc3ccc(Cl)cc3)sc3nc(C)cc(C)c23)cc1	·	13µM	·	9.2µM	–	·
CCCCCc1c(-c2ccc(Cl)cc2)ncn1CCc1ccccc1OC	·	7.3µM	·	8.2µM	–	-63
NS(=O)(=O)c1ccc(CCNc2nccn(-c3cccc(C(F)(F)F)c3)c2=O)cc1	·	?	·	–	–	·

Assay outcomes from PubChem BioAssay.
